Source: PubChem BioAssay (NCI)
Compounds without any hit were thinned out: in the full panel of roughly 79,000, 15% have a hit. A number with no mark means an inactive call. Calls of active or inactive are those of the source. No stated cut-off is given here; in the data, active means growth inhibition above about 70%; inactive means the rest.

Legend:
[1] = NCI Yeast Anticancer Drug Screen. Data for the rad50 strain (AID 155);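 further: 0% = growth of vehicle-only cultures of the same strain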; conditions: S. cerevisiae rad50 strain growth inhibition; at 50.0 µM; active compounds read high
Summary of the method: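 Cells are treated with compound, grown, and their growth is then scored against vehicle-only cultures of the same repair-deficient yeast strain.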

[2] = NCI Yeast Anticancer Drug Screen. Data for the mec2-1 strain (AID 157); conditions: S. cerevisiae mec2-1 strain, at 50.0 µM, active compounds read high
Summary of the method: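 Growth inhibition is read against vehicle-treated controls after compound exposure of the mec2-1 yeast strain, which is defective in DNA damage repair or cell cycle control.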

[3] = NCI Yeast Anticancer Drug Screen. Data for the sgs1 mgt1 strain (AID 161);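 further: 0% = growth of cultures given vehicle only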; conditions: S. cerevisiae sgs1 mgt1 strain, at 50.0 µM, active compounds read high
Summary of the method: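 Yeast cells carrying a defined DNA-repair defect were exposed to test compounds. Growth inhibition was measured relative to vehicle-treated controls.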

[4] = NCI Yeast Anticancer Drug Screen. Data for the cln2 rad14 strain (AID 165);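 further: 0% = growth equal to vehicle treated cultures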; conditions: S. cerevisiae cln2 rad14 strain, at 50.0 µM, active compounds read high
Summary of the method: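 Growth inhibition, relative to vehicle-treated controls, is the read-out. The test organism is a yeast strain with defined genetic alterations, cln2 rad14.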

[5] = NCI Yeast Anticancer Drug Screen. Data for the bub3 strain (AID 167); conditions: S. cerevisiae bub3 mutant strain, at 50.0 µM, active compounds read high
Summary of the method: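 Part of a panel of yeast mutants defective in DNA damage repair or cell cycle regulation. Each strain is grown with compound, and inhibition is calculated relative to solvent-treated cultures.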

[6] = NCI Yeast Anticancer Drug Screen. Data for the mlh1 rad18 strain (AID 175); conditions: S. cerevisiae mlh1 rad18 strain growth inhibition; at 50.0 µM; active compounds read high
Summary of the method: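 Cells of a genetically altered yeast strain, deficient in DNA damage repair, were treated with compound. Their growth was then compared with that of vehicle-treated cultures to give inhibition.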

Row | SMILES | growth inhibition [1] | growth inhibition [2] | growth inhibition [3] | growth inhibition [4] | growth inhibition [5] | growth inhibition [6]
1 | Cc1ccc(CNC(=O)Nc2cccc(Cl)c2)cc1C | 6.05% | 15.5% | 7.05% | 1.3% | 16.8% | 5.35%
2 | Fc1ccc(CSC(=S)Nc2ccc(I)cc2)cc1 | 98.8% (active) | 99.2% (active) | 99.2% (active) | 99.2% (active) | 98.7% (active) | 99% (active)
3 | Cn1c2ccccc2c(=O)c2cc(NC(=O)/C=C/C(=O)Nc3ccc4c(c3)c(=O)c3ccccc3n4C)ccc21 | -3.25% | 0.75% | -2.7% | -14.6% | -3.8% | 5.9%
4 | CC(=O)c1ccccc1NC(=O)C(=O)C(C(=O)c1ccccc1-c1ccccc1)C1OC(=O)c2ccccc21 (stereo unspecified) | 25% | 2.95% | 8.3% | -49.8% | -1.35% | 11.3%
5 | CC(=O)OC1CCC2(C)C3=C(C(=O)CC2C1(C)C)C1(C)CCC(C(C)CCCC(C)C)C1(C)CC3 (stereo unspecified) | 0.3% | 1.6% | -25.4% | 3.15% | 4.3% | -0.6%
6 | CCCCCCOCC(=O)O | -6.75% | -11.2% | -7.25% | -19.8% | -10.4% | -13.7%
7 | NCc1ccc2ccc3ccccc3c2c1 | 11.1% | -0.95% | -1.35% | 11.2% | -4.45% | 19.7%
8 | CC(=O)OC1CCC2(C)C(=CCC3C2CCC2(C)C(/C(C)=N/NC(N)=O)CCC32)C1 (stereo unspecified) | 14.4% | -2.8% | -0.1% | -39.6% | -0.6% | -0.5%
9 | CCN(C=O)c1ccccc1 | 15.7% | -7.55% | -6.95% | -0.8% | 5.95% | 6.55%
10 | CC(C)(C)C(c1ccccc1)[N+](C)(C)C (stereo unspecified) | -22.2% | -2% | -2.05% | 18.9% | 15.2% | 29.9%
11 | CCCCC(Nc1nncs1)Nc1nncs1 | -8.9% | -18% | 9.85% | 3.7% | 11.3% | 2.6%
12 | C[N+](C)(C[Si](C)(C)C)C1CCCCCCCCCCC1 | 11.4% | 1.3% | -8.8% | -10.9% | 14.1% | 22.2%
13 | O=C(O)c1oc(C(=O)O)c(C(=O)O)c1C(=O)O | -15% | -38.1% | -18.6% | -28.6% | -32.1% | 7.6%
14 | O=c1[nH]cnc2nn(C3OC(CO)C(O)C3O)nc12 (stereo unspecified) | 10.7% | 11.5% | 1.5% | 11.2% | -7.2% | 23.6%
15 | CCn1c(O)c(C=Nc2ccccc2)s/c1=N/Nc1nc(C)c(C(C)=O)s1 | 24.6% | 5.25% | 17.2% | 16.1% | 42.9% | 21.2%
16 | Nc1nc(N)c2c(n1)Nc1ccc(Cl)nc1S2 | 94.2% (active) | 69.3% | 89.1% (active) | 52.2% | 81.1% (active) | 93.8% (active)
17 | Nc1ccc(F)cc1C(F)(F)F | 6.65% | -45% | -4.55% | -7.75% | -8.05% | 23%
18 | CS(=O)(=O)CC1=NC(=N)N=C1CS(C)(=O)=O | 6.05% | -14.9% | -8.95% | -4.85% | -29.8% | 2.1%
19 | Brc1ccccc1/C=N\N=C\c1ccccc1Br | 12.9% | 2.5% | 12.2% | -5.25% | -6.4% | 5.35%
20 | c1ccc(CCCCCCc2ccccc2)cc1 | -33.9% | -22% | -8.5% | -6.55% | -14.6% | 1.3%
21 | C/C=C/C(=O)OCCC[N+](C)(C)C | 8.8% | 12.3% | 2.8% | -0.95% | 13.9% | -23.8%

Row | SMILES | growth inhibition [1] | growth inhibition [2] | growth inhibition [3] | growth inhibition [4] | growth inhibition [5] | growth inhibition [6]
22 | CC1=C(c2ccccc2)OS(=O)(=O)CC1N(C)C (stereo unspecified) | -2.6% | -16.4% | -1.65% | -6.95% | -7.4% | -2.35%
23 | OCCc1nccnn1 | -2.65% | 5.8% | 1.9% | -1.35% | 4.65% | -3.6%
24 | O=S1(=O)c2ccccc2NC(c2ccc3ccccc3c2)CC1c1ccccc1F (stereo unspecified) | -25.3% | -28.1% | -47% | 4.95% | -18.4% | -14.2%
25 | Cc1ccc(Cc2nn(C)c(=O)n2-n2cccc2)cc1 | -37.1% | -13.7% | -10% | -1.7% | -19.1% | -7.45%
26 | c1ccc(SC2CCSc3ccccc3C2Sc2ccccc2)cc1 (stereo unspecified) | 3.2% | -14.7% | 3.2% | 3.65% | 0.5% | 11.2%
27 | O=C(NC(=O)C(F)(F)C(F)(F)F)Nc1cc(F)ccc1F | 5.15% | -2.05% | 1.45% | -38.8% | -6.55% | -29%
28 | CC(C)(C)c1[nH]ncc1CCC(=O)Nc1ccc(Cl)cc1Cl | -0.6% | -1.95% | -5.85% | 1.1% | -16.1% | 4.05%
29 | O=CCCc1ccccc1 | 31.6% | -22.1% | -22.2% | -29.6% | 22% | 56.1%
30 | CCCCCCCCCCCCCCCCc1c(C)ncn(C)c1=O | -13.9% | 2% | 5.4% | -8.15% | -9.2% | -49%
31 | Nc1nc2c(N)cc(C(F)(F)F)cc2nc1-c1ccccc1 | -38.2% | -17.2% | -1.9% | 7.95% | -6.25% | -12.4%
32 | COc1cc(C(C)c2cc3c(cc2O)OCO3)cc(OC)c1OC (stereo unspecified) | -31.2% | -26.1% | -15.6% | 8.5% | 26.8% | -16.4%
33 | O=C(CCN1C(=O)c2ccccc2C1=O)NCS(=O)(=O)O | -11.8% | -4.7% | -11.1% | -47.5% | 16.2% | -17.5%
34 | Oc1[nH]c2ccccc2c1N=Nc1nc(-c2ccc(Br)cc2)cs1 | -24.9% | -24.8% | -17.4% | -10.2% | 12% | 5.5%
35 | CCOC(CCc1c(C)nc[nH]c1=O)OCC | -1.8% | 3.7% | -2.35% | -35.4% | 16.2% | -7.9%
36 | O=C(O)C(CSC(c1ccccc1)(c1ccccc1)c1ccccc1)Nc1ccccc1[N+](=O)[O-] (stereo unspecified) | 99% (active) | 99.2% (active) | 99.4% (active) | 98% (active) | 98.3% (active) | 99.2% (active)
37 | C=C1CC[C@H]2C(C)=CC[C@H]3C(=C)C(=O)O[C@@H]3[C@@H]12 | -36.4% | -17% | -24.1% | -3.9% | -15.4% | -6%
38 | CCOC(=O)N/N=C(/OCC)c1ccccc1 | 9.75% | 2.7% | -7.2% | 5.8% | 13.8% | 5.8%
39 | CN(C)S(=O)(=O)N1CCOCC1 | 9.3% | -6.65% | -1.15% | 11.2% | -2.8% | 4.8%
40 | Cc1ccc(-c2ccno2)cc1 | 1.7% | 3.15% | 1.25% | -14.3% | -8.3% | 2.25%
41 | CCn1c(=O)c(C(=O)O)c(Cl)c2cc3c(cc21)OCO3 | 10.3% | 9% | 17.5% | 18.9% | 6.15% | 38.2%
